An excerpt weighted towards active compounds, which were near 1.8% of everything screened.
KCNH2 WT inh – inhibitors of human wildtype KCNH2 potassium channel; activity change, % at 1.84 µM; 340,000 compounds, 0.37% hits; Q12809; U2OS, BacMam KCNH2, thallium flux FluxOr; hits give low values; AID 720551;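 active means maximum activity change below -70%; inconclusive means maximum activity change between -70% and -50%; inactive means maximum activity change above -50%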; further: on the % scale 0 is the no-effect control and ±100 the full control effect
Target sequence (Q12809 whole entry, looked up): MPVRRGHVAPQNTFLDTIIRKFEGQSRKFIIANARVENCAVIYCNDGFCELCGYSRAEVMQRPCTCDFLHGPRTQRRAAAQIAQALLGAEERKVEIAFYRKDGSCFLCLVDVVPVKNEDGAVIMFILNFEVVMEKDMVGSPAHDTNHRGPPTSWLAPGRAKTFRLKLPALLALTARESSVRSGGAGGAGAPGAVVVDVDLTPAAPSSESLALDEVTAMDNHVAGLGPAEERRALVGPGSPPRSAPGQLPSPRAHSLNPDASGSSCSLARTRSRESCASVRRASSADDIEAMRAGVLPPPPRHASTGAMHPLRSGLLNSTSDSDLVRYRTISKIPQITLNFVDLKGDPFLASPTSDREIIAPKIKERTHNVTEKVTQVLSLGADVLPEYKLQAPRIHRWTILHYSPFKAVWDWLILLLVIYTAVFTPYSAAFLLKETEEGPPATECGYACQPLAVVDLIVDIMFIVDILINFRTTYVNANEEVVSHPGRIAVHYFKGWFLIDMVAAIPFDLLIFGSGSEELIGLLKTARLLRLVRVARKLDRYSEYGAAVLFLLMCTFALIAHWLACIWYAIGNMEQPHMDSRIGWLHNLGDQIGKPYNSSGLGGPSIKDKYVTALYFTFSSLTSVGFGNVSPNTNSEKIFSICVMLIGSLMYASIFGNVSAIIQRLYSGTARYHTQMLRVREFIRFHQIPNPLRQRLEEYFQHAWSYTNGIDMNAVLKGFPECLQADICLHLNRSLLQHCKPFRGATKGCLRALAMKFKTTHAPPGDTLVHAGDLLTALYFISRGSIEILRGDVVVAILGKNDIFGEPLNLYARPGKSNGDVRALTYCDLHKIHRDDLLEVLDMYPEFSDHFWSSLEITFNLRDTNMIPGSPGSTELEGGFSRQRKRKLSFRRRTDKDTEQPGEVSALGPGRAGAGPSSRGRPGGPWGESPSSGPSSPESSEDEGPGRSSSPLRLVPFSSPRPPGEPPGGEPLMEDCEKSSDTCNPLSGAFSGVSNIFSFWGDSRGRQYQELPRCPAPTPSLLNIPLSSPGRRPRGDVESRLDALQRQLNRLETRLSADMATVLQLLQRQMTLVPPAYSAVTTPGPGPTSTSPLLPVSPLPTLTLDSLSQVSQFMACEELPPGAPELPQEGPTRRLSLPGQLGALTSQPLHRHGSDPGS
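U2OS cells were transduced with wild-type KCNH2 virus (2.03 x 10^8 / mL) for 4 h at room temperature, then cultured overnight at 37 C. Thallium flux was read with FluxOr dye. Rate constants were normalized to DMSO controls.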
ALOX12 inh – ALOX12 (human) lipoxygenase inhibition; purified 12hLO, xylenol orange hydroperoxide absorbance; Potency, µM (top dose mostly 108 µM), for inactives: at the top dose activity change, negative = inhibition, actives largely listed as inhibitors; 580,000 compounds, 1.1% hits; further: potency means the concentration at half of the fitted maximal effect; on the % scale 0 is the no-effect control and ±100 the full control effect
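Hydroperoxide product was detected by ferrous iron/xylenol orange as the 573 to 405 nm absorbance ratio. Arachidonic acid at 40 uM (final) was turned over for 30 min at room temperature by 150 nM human 12hLO, pH 7.0 Hepes buffer, after 15 min compound preincubation.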
A-T KAP1 phos – potential ataxia-telangiectasia treatments restoring KAP-1 phosphorylation | F2112 A-T fibroblasts, KAP-1 phosphorylation AlphaLISA; neocarzinostatin DNA damage 30 min before lysis | Potency, µM (top dose mostly 57.5 µM), without a hit: at the top dose activation, most hits filed as activators | 320,000 compounds, 0.19% hits; further: potency means the concentration at half of the fitted maximal effect; % of control where 0% means no effect; nearly all actives have a fitted effect of over 45% in size
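hTERT-immortalized A-T patient fibroblasts (F2112), 500 cells/well in OPTI-MEM, 1% FBS, got compounds for 60 min, then NCS for 30 min at 37C. Lysates were then assayed for phospho-KAP-1 by AlphaLISA (anti-pKAP1 donor, anti-KAP1 acceptor beads), 6 hr at 25C.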
KCNH2 3.1 block – blocks the human KCNH2 3.1 channel isoform | U2OS KCNH2 3.1, thallium flux FluxOr; hits give low values | activity change, % (tested at about 1.8 µM) | 340,000 compounds, 0.95% hits | AID 720553;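 active means maximum activity change below -70%; inconclusive means maximum activity change from -70% to -50%; inactive means maximum activity change above -50%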;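 further: thallium influx rate constant from kinetic fluorescence after stimulation buffer; on the % scale 0 is the no-effect control and ±100 the full control effect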
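Measured as rate of thallium-driven FluxOr signal in transduced U2OS cells carrying the 3.1 channel, read kinetically for 2 min upon stimulation; values are rate constants scaled to DMSO control wells.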
Numbers without * were called inactive; i = inactive; ? = inconclusive; . = no result shown; ! = a repeat was not active; [ ] = dose if it differs, or a comment. Unless noted, the call rests on the fitted dose curve; in most records, active means well fitted curve in the direction sought with a large enough effect; inconclusive means small, poorly fitted or top-dose-only effect, or another doubt; inactive means no such curve, though single readings can be large; an effect the other way counts as inactive or inconclusive.

SMILES	KCNH2 WT inh	ALOX12 inh	A-T KAP1 phos	KCNH2 3.1 block
O=C(NCc1ccc(N2CCOCC2)cc1)c1cccc2c1CCN2C(=O)C1CC1	.	9.0%	.	.
CCOc1ccc(CN2CCN(Cc3cccc4nonc34)CC2CCO)cc1 (centres undefined)	-76.7*	1.6%	5.6%	-115.7*
COCCNC(=S)N/N=C(\C)c1ccc(Cl)c(Cl)c1	-9.6	?	-2.5%	20.5
Fc1cccc(-c2nc(COc3ccc(Br)cc3F)co2)c1	.	31.6µM*	.	.
c1cncc(-c2cc(-c3cccc4cc[nH]c34)cn3cncc23)c1	.	5.8%[176 µM]	.	.
CCOc1ccc(NC(=O)CN2CCN(c3ccc(F)cc3)CC2)cc1	0.9	-17.7%	9.8%	31.6
Cc1csc(NC(C)c2nc3cc(Cl)c(Cl)cc3n2CCCO)n1 (centres undefined)	-8.8	-0.1%	.	-80.1*
O=C(COC(=O)c1ccccc1-n1cnnn1)c1ccc(Br)cc1	4.9	-8.3%	6.7%	-1.5
CSc1ccccc1NC(=O)CN(C)CC(=O)Nc1cc(C)ccc1C	i	0.1%	-2.2%	-75.6*
COc1ncccc1CN(Cc1cccnc1OC)C[C@H]1COCc2nc3ccc(C)cc3n21	.	8.9%	.	.
Fc1ccc2c(c1)Sc1ccc(Cl)cc1CC2N1CCN(CCC2OCCO2)CC1 (centres undefined)	-2.6	?	.	-95.3*
c1csc(-c2nn3c(Cn4cnc5ccccc54)nnc3s2)c1	-23.2	?	1.9%	3.5
Cn1c(COc2ccc(C(C)(C)C)cc2)n[nH]c1=S	.	35.5µM*	.	.
O=C(N/N=C/c1cc(Cl)cc([N+](=O)[O-])c1O)C1CC1	1.5	-26.7%	1.2%	12.7
O=C(CC[C@@H]1CNC(=O)[C@@H]2C[C@H](NC(=O)c3ccccc3)CN12)NCc1ccc(F)cc1	.	31.6µM*	.	.
CCOC(=O)N1CCN(CC(=O)Nc2cc(OCC)ccc2OCC)CC1	2.9	1.58µM*	-2.7%	16.0
Cc1cc(N2CCOCC2)nc2ccc(NC(=S)NCCC(C)C)cc12	8.6	?	16.7%	-87.9*
O=C1OC(c2ccccc2)=N/C1=C\C=C\c1ccco1	-1.0	?	7.6%	-5.5
COc1ccc(Br)cc1CN(C)CC(O)COc1ccc(Br)cc1 (centres undefined)	-18.2	?	8.4%	-74.7*
O=C(O)CN1C(=O)/C(=C/c2cccc(Cl)c2)Oc2ccccc21	-0.1	-11.9%	5.01µM*	11.5
COc1ccc(-c2[nH]ncc2CNCCn2cccn2)c(F)c1	1.3	5.5%	-7.1%	-137.9*
c1cncc(CSc2nnc(-c3cccnc3)n2Cc2ccco2)c1	.	-7.9%	8.2%	.
COc1ccc(C2=CC3=C(Br)C(=O)C(C)(OC(=O)c4cccs4)C(=O)C3=CO2)cc1 (centres undefined)	-16.3	6.31µM*	.	-9.3
CC1CCN(Cc2cc(=O)oc3ccc(O)cc23)CC1	.	-17.6%	.	.
Cc1ccc(-c2noc(-c3cccc(F)c3)n2)cc1	.	-10.9%	.	.
SMILES	KCNH2 WT inh	ALOX12 inh	A-T KAP1 phos	KCNH2 3.1 block
Nc1ccc(O)cc1C(=O)OCC(=O)c1ccc(C2CCCCC2)cc1	2.5	11.2µM*	2.0%	-4.6
CS(=O)(=O)n1nc(-c2cccnc2)nc1NCc1ccccc1	-13.8	-3.3%	-1.3%	-7.6
CC1=CC(C)(C)NC(=S)N1c1ccccc1C	-7.7	-25.6%	-3.8%	-4.1
CC1=C/C(=C\C=C(C#N)C#N)N(C)c2ccccc21	-11.7	?	12.6µM*	-7.8
COC1=CC(=O)CC(C)C12Oc1cc(OC)cc(OC)c1C2=O (centres undefined)	2.3	12.9%	8.1%	2.7
CCCN(CCC)CC1=C(C(=O)OCC)C(c2ccc(C)cc2)NC(=O)N1 (centres undefined)	.	14.1µM*	.	.
N=c1c2c(n(Cc3ccc(Br)cc3)c3c1CCC3)CCCC2	3.8	-10.1%	5.0%	-78.1*
O=C(O)/C=C/c1cccc2c1OCCO2	-3.8	0.0%	-3.4%	18.9
O=C(CCc1ccccc1)NNC(=S)NC(=O)c1ccc(Cl)cc1	-3.0	12.6µM*	0.8%	13.4
CC1(C)CC(=O)C(C(C2=C(O)CC(C)(C)CC2=O)c2ccc(Br)s2)C(=O)C1 (centres undefined)	-9.4	15.8µM*	-4.9%	-0.2
Cc1ccc(/C=N/N(C)S(=O)(=O)c2ccc(C)cc2)cc1	-3.7	57.2%	28.2µM*	-0.1
Cc1nn(C)c(C)c1NC(=O)COc1ccc(Cl)cc1	-1.8	32.9%	1.0%	-1.0
Cc1nc2ccc3nc(NC(=O)c4ccc5c(c4)OCCO5)sc3c2s1	-2.4	8.8%	25.1µM*	-0.1
Cc1cc2nc(C3CCN(CC4COc5ccccc5O4)CC3)[nH]c2cc1C (centres undefined)	-72.8*	?	-2.0%	-78.7*
CCCCn1c(=S)[nH]c2c(=O)n(C)c(=O)n(C)c21	9.2	44.7µM*	.	16.7
O=C(CN1C(=O)COc2ccc(S(=O)(=O)N3CCCC3)cc21)Nc1cccc(F)c1	12.3	9.7%	3.2%	-115.6*
CN1[C@@H](CCC(=O)NCc2ccc(F)cc2)CNC(=O)[C@@H]2[C@H]1CCN2Cc1cccs1	.	33.9%	.	.
COC(=O)C1=CC(=O)C=C(OC)[C@@]12Oc1cc(C)cc(OC)c1C2=O	.	4.47µM*	.	.
COc1ccc(CN2CCC(Oc3cc(C(=O)NC4CC4)ccc3OC)CC2)c(O)c1	-109.1*	15.9%	-5.1%	-94.4*
Cc1cc(Cl)ccc1OCC(=O)N(Cc1sccc1C)CC1CCCO1 (centres undefined)	.	-2.2%	.	.
Cn1c(-n2cccc2)c(-c2c(-c3ccccc3)[nH]c3c2c(=O)[nH]c(=O)n3C)c(=O)[nH]c1=O	.	-3.8%	-3.0%	.
Cc1ccc2cc(CN(Cc3nnnn3C3CCCCC3)CC3CCCO3)c(=O)[nH]c2c1 (centres undefined)	-22.1	?	24.9%	14.0
CCC(=O)N(C)/C=C1\Sc2ccccc2C1=O	-102.2*	?	-7.8%	-10.3
CC(=O)c1c(NC(=O)c2ccccc2)[nH]c(-c2ccccc2)nc1=S	2.9	39.8µM*	-3.7%	-1.0
Cc1cc(C)c2c(=O)n(CC(=O)Nc3ccc(Br)c(C)c3)sc2n1	-0.6	-106.5%	-2.7%	-24.8
SMILES	KCNH2 WT inh	ALOX12 inh	A-T KAP1 phos	KCNH2 3.1 block
Cc1cnc(C(=O)N2CCOCC(CO)C2)cn1 (centres undefined)	.	50.1µM*	.	.
NC(=S)NN=C1c2ccccc2-c2ccccc21	1.3	35.5µM*	-20.0%	2.8
CCCCOc1ccc(C(=O)N/C(=C\c2cccc([N+](=O)[O-])c2)C(=O)OCc2ccco2)cc1	-28.4	-0.3%	3.8%	-75.5*
Cc1ccccc1-n1nc(C)c(CCC(=O)NCC2CC2)c1Oc1ccccc1	.	23.9%	.	.
COCC1CN(C(=O)c2nccn2C)CC12CCNCC2 (centres undefined)	.	7.1%	.	.
Cc1ccc(N2NC3(CCC(C)CC3)NC2=S)cc1 (centres undefined)	.	1.26µM*	.	.
Cc1nn(C)c(C)c1CNC(=O)c1cc2n(n1)C(C(F)(F)F)CC(c1cccs1)N2 (centres undefined)	1.5	-0.3%	1.2%	-2.4
CCOc1cc(C(=O)Nc2ccc3oc(=O)ccc3c2)cc(OCC)c1OCC	.	-11.8%	.	.
COc1cc(O)c2c(c1)OC(c1ccc(O)cc1)CC2=O (centres undefined)	-10.8	?	39.8µM*	-1.2
CCN(CC)c1ccc(/C=N/N2CC(=O)NC2=S)cc1	10.8	3.55µM*	-6.3%	-2.2

Assay outcomes deposited in PubChem by National Center for Advancing Translational Sciences (NCATS).
